About 8,800 targets were measured; listed, in parts, are those with a hit and a random draw of the rest. About 0.5% of all pairs of compound and target were hits.
Legend:
Experiment in all cases: log2 fold change, soluble protein after heating vs DMSO (PISA); higher = thermal stabilisation; K562 lysate, 10 uM; active = over 0.2 and 3.5 SD of the protein, either way, in both replicates (recomputed)
vemurafenib = compound: CCCS(=O)(=O)Nc1ccc(F)c(C(=O)c2c[nH]c3ncc(-c4ccc(Cl)cc4)cc23)c1F [vemurafenib]
How it was run: (§1)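 K562 pellets were dounce-homogenised in PBS pH 7.4 with 1 mM MgCl2, and the crude extract at 1 mg/mL protein was treated with 10 μM compound for 30 min. Aliquots were heated for 3 min across 48°C-58°C, pooled, and brought to 0.5% NP-40 at 4°C; soluble protein was the supernatant after 21,000xg for 90 min. Soluble protein was quantified by TMTpro 16plex LC-MS/MS with channel sums equalised, and reported as log2 fold change in thermal stability against DMSO controls, with values from duplicates.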

[1] = compound: CCCS(=O)(=O)Nc1ccc(F)c(C(=O)c2c[nH]c3ncc(Cl)cc23)c1F
How it was run: as §1

barasertib = compound: CCN(CCCOc1ccc2c(Nc3cc(CC(=O)Nc4cccc(F)c4)[nH]n3)ncnc2c1)CCOP(=O)(O)O [barasertib]
How it was run: as §1

[2] = compound: CC[C@@H]1C(=O)N(C)c2cnc(Nc3ccc(C(=O)NC4CCN(C)CC4)cc3OC)nc2N1C1CCCC1
How it was run: as §1

volasertib = compound: CC[C@@H]1C(=O)N(C)c2cnc(Nc3ccc(C(=O)N[C@H]4CC[C@H](N5CCN(CC6CC6)CC5)CC4)cc3OC)nc2N1C(C)C [volasertib]
How it was run: as §1

[3] = compound: CCn1c(C(=O)N(C2CC2)C2CC2)cc2c3c(ncn3C)c(Nc3cc(C)n(C)n3)nc21
How it was run: as §1

[4] = compound: CCn1cc(-c2ccnc3[nH]c(-c4cccc(CN(C)C)c4)cc23)c(-c2ccc(NC(=O)N(C)C)cc2)n1
How it was run: as §1

[5] = compound: CN1CCC(CNc2ccc3ncc(-c4cccc(OC(F)(F)F)c4)n3n2)CC1
How it was run: as §1

saracatinib = compound: CN1CCN(CCOc2cc(OC3CCOCC3)c3c(Nc4c(Cl)ccc5c4OCO5)ncnc3c2)CC1 [saracatinib]
How it was run: as §1

sotrastaurin = compound: CN1CCN(c2nc(C3=C(c4c[nH]c5ccccc45)C(=O)NC3=O)c3ccccc3n2)CC1 [sotrastaurin]
How it was run: as §1

alvocidib = compound: CN1CC[C@H](c2c(O)cc(O)c3c(=O)cc(-c4ccccc4Cl)oc23)[C@H](O)C1 [alvocidib]
How it was run: as §1

Tubastatin A = compound: CN1CCc2c(c3ccccc3n2Cc2ccc(C(=O)NO)cc2)C1 [Tubastatin A]
How it was run: as §1

[6] = compound: CNC(=O)C1=CC=CC=C1NC2=NC(=NC=C2Cl)NC3=C(C=C(C=C3)N4CCOCC4)OC
How it was run: as §1

defactinib = compound: CNC(=O)c1ccc(Nc2ncc(C(F)(F)F)c(NCc3nccnc3N(C)S(C)(=O)=O)n2)cc1 [defactinib]
How it was run: as §1

[7] = compound: CNc1nc(-c2ccc3c(N)n[nH]c3c2)cc(N2C[C@@H](C(=O)NC3CCCCC3)CC[C@H]2C)n1
How it was run: as §1

encorafenib = compound: COC(=O)N[C@@H](C)CNc1nccc(-c2cn(C(C)C)nc2-c2cc(Cl)cc(NS(C)(=O)=O)c2F)n1 [encorafenib]
How it was run: as §1

[8] = compound: COC(=O)[C@H](CCSC)NC(=O)C1=C(C=C(C=C1)NC[C@H](CS)N)C2=CC=CC=C2
How it was run: as §1

alisertib = compound: COc1cc(Nc2ncc3c(n2)-c2ccc(Cl)cc2C(c2c(F)cccc2OC)=NC3)ccc1C(=O)O [alisertib]
How it was run: as §1

[9] = compound: COc1cc2nc(-c3cc(F)ccc3O)nc(N[C@@H]3CNC[C@H]3C(C)(C)O)c2cc1OC
How it was run: as §1

gefitinib = compound: COc1cc2ncnc(Nc3ccc(F)c(Cl)c3)c2cc1OCCCN1CCOCC1 [gefitinib]
How it was run: as §1

Measured: log2 fold change

GIGYF2 (UniProt Q6Y7W6)
inactive: vemurafenib -0.001 | [1] -0.017 | barasertib 0.049 | [2] 0.093 | volasertib -0.05 | [3] -0.001 | [4] 0.028 | [5] -0.055 | saracatinib 0.009 | sotrastaurin -0.001 | alvocidib -0.028 | Tubastatin A -0.164 | [6] 0.052 | defactinib 0.017 | [7] 0.019 | encorafenib 0.092 | [8] -0.063 | alisertib 0.028 | [9] 0.013 | gefitinib 0.005

FXR1 (UniProt P51114)
Sequence of UniProt P51114 (P51114 whole entry, looked up): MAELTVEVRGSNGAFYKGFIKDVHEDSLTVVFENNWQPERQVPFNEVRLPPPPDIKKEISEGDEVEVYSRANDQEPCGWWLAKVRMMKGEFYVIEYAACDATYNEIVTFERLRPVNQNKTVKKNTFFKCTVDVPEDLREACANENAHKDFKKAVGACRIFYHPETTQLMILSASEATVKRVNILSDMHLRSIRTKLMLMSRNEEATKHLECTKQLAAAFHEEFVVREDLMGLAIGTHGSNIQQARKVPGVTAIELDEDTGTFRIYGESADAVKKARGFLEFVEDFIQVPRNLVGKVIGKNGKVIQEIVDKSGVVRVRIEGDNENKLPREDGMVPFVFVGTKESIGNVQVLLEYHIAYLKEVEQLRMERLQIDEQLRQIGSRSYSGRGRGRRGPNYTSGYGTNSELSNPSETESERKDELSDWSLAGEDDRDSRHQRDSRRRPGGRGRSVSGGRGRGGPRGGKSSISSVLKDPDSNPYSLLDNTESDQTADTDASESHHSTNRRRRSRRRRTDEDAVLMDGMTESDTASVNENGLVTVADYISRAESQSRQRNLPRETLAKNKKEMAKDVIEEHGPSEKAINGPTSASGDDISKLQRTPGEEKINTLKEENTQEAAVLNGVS
inactive: vemurafenib -0.047 | [1] 0.009 | barasertib 0.01 | [2] -0.036 | volasertib -0.022 | [3] 0.018 | [4] -0.107 | [5] 0.012 | saracatinib -0.036 | sotrastaurin -0.011 | alvocidib -0.028 | Tubastatin A -0.176 | [6] 0.02 | defactinib -0.043 | [7] -0.039 | encorafenib 0.057 | [8] 0.035 | alisertib -0.012 | [9] 0.012 | gefitinib -0.022

ERI1 (UniProt Q8IV48)
Sequence of UniProt Q8IV48 (Q8IV48 whole entry, looked up): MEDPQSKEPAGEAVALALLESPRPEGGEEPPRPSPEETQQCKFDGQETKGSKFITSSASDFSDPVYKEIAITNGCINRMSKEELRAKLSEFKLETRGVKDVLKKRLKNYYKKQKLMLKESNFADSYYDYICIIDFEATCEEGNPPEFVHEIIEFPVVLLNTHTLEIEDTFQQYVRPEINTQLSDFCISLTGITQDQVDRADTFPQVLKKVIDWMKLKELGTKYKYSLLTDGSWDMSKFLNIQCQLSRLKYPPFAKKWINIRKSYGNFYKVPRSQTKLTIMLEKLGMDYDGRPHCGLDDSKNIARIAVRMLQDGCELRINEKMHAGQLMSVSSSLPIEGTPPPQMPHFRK
inactive: vemurafenib 0.01 | [1] 0.01 | barasertib 0.008 | [2] -0.018 | volasertib -0.023 | [3] -0.008 | [4] 0.065 | [5] -0.112 | saracatinib -0.006 | sotrastaurin 0.034 | alvocidib 0.008 | Tubastatin A 0 | [6] 0.026 | defactinib 0.004 | [7] -0.021 | encorafenib 0.025 | [8] 0.118 | alisertib -0.015 | [9] -0.02 | gefitinib -0.007

EXOC6 (UniProt Q8TAG9)
inactive: vemurafenib -0.041 | [1] 0.033 | barasertib 0.032 | [2] -0.033 | volasertib -0.047 | [3] 0.032 | [4] -0.05 | [5] -0.075 | saracatinib 0.018 | sotrastaurin 0.06 | alvocidib -0.014 | Tubastatin A -0.092 | [6] 0.013 | defactinib 0.008 | [7] -0.017 | encorafenib 0.015 | [8] 0.039 | alisertib 0.007 | [9] 0.016 | gefitinib 0.003

FASTKD5 (UniProt Q7L8L6)
Sequence of UniProt Q7L8L6 (Q7L8L6 whole entry, looked up): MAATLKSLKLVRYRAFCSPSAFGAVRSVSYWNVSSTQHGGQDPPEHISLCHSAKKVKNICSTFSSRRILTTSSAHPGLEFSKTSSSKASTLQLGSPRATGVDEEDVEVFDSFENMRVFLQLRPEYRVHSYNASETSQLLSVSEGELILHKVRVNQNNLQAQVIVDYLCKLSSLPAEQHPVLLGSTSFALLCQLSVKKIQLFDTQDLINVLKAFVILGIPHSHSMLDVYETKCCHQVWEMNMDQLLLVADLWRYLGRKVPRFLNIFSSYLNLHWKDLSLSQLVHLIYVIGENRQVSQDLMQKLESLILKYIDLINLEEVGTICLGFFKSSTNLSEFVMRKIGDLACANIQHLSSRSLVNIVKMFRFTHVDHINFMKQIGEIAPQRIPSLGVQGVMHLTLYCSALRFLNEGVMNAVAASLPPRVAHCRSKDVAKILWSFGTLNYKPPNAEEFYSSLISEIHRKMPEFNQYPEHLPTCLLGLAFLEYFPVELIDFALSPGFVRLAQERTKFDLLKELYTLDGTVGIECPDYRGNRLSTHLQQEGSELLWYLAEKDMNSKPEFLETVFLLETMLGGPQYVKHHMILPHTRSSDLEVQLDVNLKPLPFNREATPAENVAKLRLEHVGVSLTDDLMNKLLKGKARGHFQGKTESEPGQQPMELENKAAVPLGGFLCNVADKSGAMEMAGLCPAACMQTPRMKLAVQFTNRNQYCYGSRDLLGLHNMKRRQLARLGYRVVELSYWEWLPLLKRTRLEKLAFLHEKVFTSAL
inactive: vemurafenib -0.003 | [1] 0.008 | barasertib -0.047 | [2] 0.073 | volasertib -0.065 | [3] 0.028 | [4] 0.082 | [5] -0.245 | saracatinib 0.043 | sotrastaurin -0.026 | alvocidib 0.024 | Tubastatin A -0.11 | [6] 0.03 | defactinib 0.011 | [7] -0.017 | encorafenib 0.064 | [8] 0.135 | alisertib 0.002 | [9] 0.072 | gefitinib -0.018

FAM118B (UniProt Q9BPY3)
Sequence of UniProt Q9BPY3 (Q9BPY3 whole entry, looked up): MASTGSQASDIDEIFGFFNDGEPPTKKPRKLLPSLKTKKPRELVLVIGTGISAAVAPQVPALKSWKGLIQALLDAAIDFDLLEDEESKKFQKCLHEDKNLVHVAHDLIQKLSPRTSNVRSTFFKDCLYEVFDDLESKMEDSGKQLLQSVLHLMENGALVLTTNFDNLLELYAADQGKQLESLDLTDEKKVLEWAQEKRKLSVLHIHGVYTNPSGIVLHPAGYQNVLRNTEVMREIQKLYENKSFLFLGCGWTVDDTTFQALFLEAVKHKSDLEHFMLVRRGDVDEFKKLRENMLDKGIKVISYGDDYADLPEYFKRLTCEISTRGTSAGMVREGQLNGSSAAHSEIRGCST
inactive: vemurafenib -0.06 | [1] 0.03 | barasertib 0.004 | [2] -0.014 | volasertib 0.001 | [3] 0.022 | [4] -0.03 | [5] -0.027 | saracatinib 0.004 | sotrastaurin 0.048 | alvocidib -0.023 | Tubastatin A -0.058 | [6] -0.002 | defactinib 0.037 | [7] -0.009 | encorafenib 0.026 | [8] -0.048 | alisertib -0.011 | [9] -0.043 | gefitinib 0.016

ENO1 isoform 2 (UniProt P06733)
inactive: vemurafenib 0.02 | [1] -0.005 | barasertib -0.09 | [2] 0.073 | volasertib 0.004 | [3] -0.021 | [4] -0.263 | saracatinib 0.01 | sotrastaurin 0.01 | alvocidib -0.174 | Tubastatin A 0.085 | [6] -0.13 | defactinib -0.001 | [7] 0.009 | encorafenib 0.033 | [8] -0.033 | alisertib 0.022 | [9] -0.004 | gefitinib -0.015
active: [5] 0.269

EPHX2 (UniProt P34913)
inactive: vemurafenib -0.026 | [1] -0.01 | barasertib -0.026 | [2] 0.016 | volasertib 0.041 | [3] -0.004 | [4] -0.044 | [5] 0.119 | saracatinib -0.018 | sotrastaurin 0.06 | alvocidib -0.018 | Tubastatin A 0.183 | [6] -0.023 | defactinib -0.002 | [7] 0.123 | encorafenib -0.02 | [8] -0.058 | alisertib -0.045 | [9] -0.007 | gefitinib -0.002

GBF1 (UniProt Q92538)
Sequence of UniProt Q92538 (Q92538 whole entry, looked up): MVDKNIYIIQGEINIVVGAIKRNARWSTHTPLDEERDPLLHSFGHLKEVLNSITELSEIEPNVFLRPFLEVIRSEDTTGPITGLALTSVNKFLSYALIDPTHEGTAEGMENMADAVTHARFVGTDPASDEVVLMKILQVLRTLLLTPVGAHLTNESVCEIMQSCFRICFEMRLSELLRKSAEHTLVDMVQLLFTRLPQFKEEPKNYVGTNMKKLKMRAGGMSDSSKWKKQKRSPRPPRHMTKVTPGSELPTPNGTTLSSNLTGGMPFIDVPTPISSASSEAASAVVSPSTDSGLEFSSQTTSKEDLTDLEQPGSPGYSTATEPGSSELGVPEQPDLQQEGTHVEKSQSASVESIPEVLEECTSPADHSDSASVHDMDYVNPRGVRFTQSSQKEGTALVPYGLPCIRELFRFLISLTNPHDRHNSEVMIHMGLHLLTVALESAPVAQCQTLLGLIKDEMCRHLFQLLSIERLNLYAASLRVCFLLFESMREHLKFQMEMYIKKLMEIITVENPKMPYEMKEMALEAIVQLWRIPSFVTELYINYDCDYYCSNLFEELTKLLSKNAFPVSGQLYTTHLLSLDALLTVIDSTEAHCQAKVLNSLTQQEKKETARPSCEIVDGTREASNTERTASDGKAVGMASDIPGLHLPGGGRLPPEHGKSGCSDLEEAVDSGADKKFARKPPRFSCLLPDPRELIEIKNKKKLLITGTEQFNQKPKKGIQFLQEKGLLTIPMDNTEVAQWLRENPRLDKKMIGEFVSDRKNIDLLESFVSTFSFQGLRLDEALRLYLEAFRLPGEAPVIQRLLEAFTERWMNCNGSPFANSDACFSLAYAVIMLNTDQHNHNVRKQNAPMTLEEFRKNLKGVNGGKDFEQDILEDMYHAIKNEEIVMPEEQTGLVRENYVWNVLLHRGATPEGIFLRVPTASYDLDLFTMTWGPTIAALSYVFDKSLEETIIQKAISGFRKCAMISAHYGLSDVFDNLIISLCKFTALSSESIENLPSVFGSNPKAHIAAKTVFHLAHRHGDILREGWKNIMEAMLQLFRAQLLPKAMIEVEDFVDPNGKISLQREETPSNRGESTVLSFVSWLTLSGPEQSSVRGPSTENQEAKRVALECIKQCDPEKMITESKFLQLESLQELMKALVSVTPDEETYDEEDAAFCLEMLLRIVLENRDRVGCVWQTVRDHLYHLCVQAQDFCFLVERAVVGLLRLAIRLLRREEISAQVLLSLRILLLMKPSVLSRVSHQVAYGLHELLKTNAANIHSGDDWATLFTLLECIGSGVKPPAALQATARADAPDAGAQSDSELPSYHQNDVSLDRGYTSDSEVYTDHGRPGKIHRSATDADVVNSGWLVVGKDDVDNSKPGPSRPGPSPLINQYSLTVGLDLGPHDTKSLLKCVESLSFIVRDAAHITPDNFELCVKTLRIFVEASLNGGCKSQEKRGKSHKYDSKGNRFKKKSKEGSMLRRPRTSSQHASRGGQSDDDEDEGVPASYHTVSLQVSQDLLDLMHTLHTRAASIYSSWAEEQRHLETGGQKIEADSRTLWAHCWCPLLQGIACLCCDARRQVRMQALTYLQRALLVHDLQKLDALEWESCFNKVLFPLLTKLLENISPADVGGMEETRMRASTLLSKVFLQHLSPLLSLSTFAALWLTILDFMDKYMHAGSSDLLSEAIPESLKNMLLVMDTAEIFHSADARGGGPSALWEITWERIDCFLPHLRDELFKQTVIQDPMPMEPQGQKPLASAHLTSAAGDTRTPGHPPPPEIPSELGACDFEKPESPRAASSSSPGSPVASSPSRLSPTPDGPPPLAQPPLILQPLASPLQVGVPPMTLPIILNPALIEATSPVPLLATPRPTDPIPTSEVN
inactive: vemurafenib 0.023 | [1] 0.04 | barasertib 0.087 | [2] -0.004 | volasertib -0.05 | [3] 0.006 | [4] -0.011 | [5] -0.046 | saracatinib -0.011 | sotrastaurin 0.019 | alvocidib 0 | Tubastatin A -0.041 | [6] 0.032 | defactinib 0.007 | [7] 0.004 | encorafenib 0.036 | [8] -0.031 | alisertib 0.002 | [9] -0.008 | gefitinib -0.03

EIF2B3 (UniProt Q9NR50)
active: [4] 0.287
inactive: vemurafenib 0.013 | [1] 0.021 | barasertib -0.008 | [2] -0.028 | volasertib -0.02 | [3] 0.044 | [5] -0.111 | saracatinib 0.005 | sotrastaurin -0.003 | alvocidib 0.071 | Tubastatin A -0.103 | [6] -0.009 | defactinib 0.008 | [7] -0.012 | encorafenib -0.007 | [8] 0.057 | alisertib -0.016 | [9] -0.007 | gefitinib -0.041

GGA2 (UniProt Q9UJY4)
inactive: vemurafenib -0.003 | [1] 0.011 | barasertib 0.073 | [2] -0.005 | volasertib -0.048 | [3] 0.032 | [4] -0.02 | [5] -0.088 | saracatinib 0.025 | sotrastaurin 0.041 | alvocidib 0.002 | Tubastatin A -0.085 | [6] 0.003 | defactinib -0.029 | [7] -0.018 | encorafenib 0.002 | [8] 0.01 | alisertib 0.038 | [9] 0.023 | gefitinib -0.025

ETHE1 (UniProt O95571)
inactive: vemurafenib -0.018 | [1] 0.022 | barasertib 0.076 | [2] -0.013 | volasertib -0.017 | [3] -0.007 | [4] 0.044 | [5] 0.003 | saracatinib 0.001 | sotrastaurin -0.004 | alvocidib -0.076 | Tubastatin A 0.035 | [6] -0.014 | defactinib -0.008 | [7] -0.021 | encorafenib 0.008 | [8] 0.037 | alisertib 0.094 | [9] 0.022 | gefitinib -0.14

DUS2 (UniProt Q9NX74)
active: [8] 0.352
inactive: vemurafenib 0.022 | [1] 0.032 | barasertib -0.026 | [2] -0.033 | volasertib -0.071 | [3] -0.016 | [4] -0.095 | [5] 0.023 | saracatinib -0.095 | sotrastaurin -0.017 | alvocidib 0.056 | Tubastatin A -0.084 | [6] 0.013 | defactinib 0.016 | [7] -0.045 | encorafenib -0.027 | alisertib -0.007 | [9] 0.013 | gefitinib 0.026

FYB1 isoform 3 (UniProt O15117)
Sequence of UniProt O15117 (O15117 whole entry, looked up): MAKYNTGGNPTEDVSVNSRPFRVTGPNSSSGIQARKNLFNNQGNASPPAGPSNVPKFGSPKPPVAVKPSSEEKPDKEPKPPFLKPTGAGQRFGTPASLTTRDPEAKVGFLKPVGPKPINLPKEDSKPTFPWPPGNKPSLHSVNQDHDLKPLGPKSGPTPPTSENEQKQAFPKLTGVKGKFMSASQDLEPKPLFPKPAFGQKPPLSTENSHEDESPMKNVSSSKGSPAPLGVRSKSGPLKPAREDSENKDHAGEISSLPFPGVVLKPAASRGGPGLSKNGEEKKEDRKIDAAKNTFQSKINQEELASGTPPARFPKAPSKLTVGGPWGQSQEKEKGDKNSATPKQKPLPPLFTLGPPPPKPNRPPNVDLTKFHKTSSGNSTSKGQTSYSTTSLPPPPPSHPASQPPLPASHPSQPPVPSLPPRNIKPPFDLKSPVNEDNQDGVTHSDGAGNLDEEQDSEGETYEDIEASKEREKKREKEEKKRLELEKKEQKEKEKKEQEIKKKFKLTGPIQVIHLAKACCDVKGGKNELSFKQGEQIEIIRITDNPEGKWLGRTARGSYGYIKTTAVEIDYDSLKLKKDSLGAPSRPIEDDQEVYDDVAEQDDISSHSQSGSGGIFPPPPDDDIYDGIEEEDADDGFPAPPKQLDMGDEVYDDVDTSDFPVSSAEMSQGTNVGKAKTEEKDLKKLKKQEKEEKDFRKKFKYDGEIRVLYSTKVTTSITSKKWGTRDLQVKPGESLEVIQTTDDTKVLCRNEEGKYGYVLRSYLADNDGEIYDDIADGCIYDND
inactive: vemurafenib -0.056 | [1] -0.011 | barasertib -0.003 | [2] 0.043 | volasertib -0.026 | [3] -0.018 | [4] 0.072 | [5] -0.101 | saracatinib 0.007 | sotrastaurin 0.008 | alvocidib -0.012 | Tubastatin A -0.001 | [6] 0.013 | defactinib 0.033 | [7] 0.065 | encorafenib -0.005 | [8] -0.035 | alisertib -0.012 | [9] -0.014 | gefitinib -0.029

GCN1 (UniProt Q92616)
inactive: vemurafenib 0.025 | [1] 0.004 | barasertib 0.061 | [2] -0.107 | volasertib -0.084 | [3] 0.082 | [4] -0.05 | [5] -0.07 | saracatinib 0.015 | sotrastaurin -0.006 | alvocidib 0.036 | Tubastatin A -0.181 | [6] 0.001 | defactinib 0.037 | [7] -0.023 | encorafenib 0.014 | [8] 0.147 | alisertib 0.023 | [9] 0.006 | gefitinib -0.004

EXTL2 (UniProt Q9UBQ6)
Sequence of UniProt Q9UBQ6 (Q9UBQ6 whole entry, looked up): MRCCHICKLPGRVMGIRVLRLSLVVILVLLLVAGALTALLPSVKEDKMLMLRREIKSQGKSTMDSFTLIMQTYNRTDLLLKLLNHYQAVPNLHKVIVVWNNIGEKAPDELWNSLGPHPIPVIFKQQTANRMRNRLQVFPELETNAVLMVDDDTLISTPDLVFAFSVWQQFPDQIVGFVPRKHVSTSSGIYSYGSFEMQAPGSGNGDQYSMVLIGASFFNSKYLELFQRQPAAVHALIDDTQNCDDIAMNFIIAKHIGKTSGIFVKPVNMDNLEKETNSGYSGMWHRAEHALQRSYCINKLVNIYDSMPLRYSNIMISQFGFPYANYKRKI
inactive: vemurafenib -0.052 | [1] 0.066 | barasertib 0.057 | [2] -0.13 | volasertib 0.019 | [3] 0.03 | [4] -0.198 | [5] 0.078 | saracatinib -0.017 | sotrastaurin -0.026 | alvocidib -0.016 | Tubastatin A 0 | [6] 0.009 | defactinib 0.037 | [7] 0.104 | encorafenib 0.168 | [8] -0.048 | alisertib -0.021 | [9] -0.005 | gefitinib -0.111
